Rab9 promoter act: activators of Rab9 promoter; actives 2.8% (n = 320,000); Potency, µM (highest dose often 9.22 µM), for inactives: top-dose activation, negative = inhibition, usual class: activators; Huh7 Rab9 promoter-luciferase reporter, luminescence, 24 h; note: % of control where 0% means no effect; nearly all actives have a fitted effect of over 60% in size
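Luminescence from Amplite-detected luciferase (10 minutes, ambient) reports Rab9 promoter activation. Before that, stable Rab9-luciferase Huh7 cells (1500/well, reduced-serum OP-MEM I plus 10% FBS) were exposed to compound for 24 hours at 37C.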
NPC1 prom act: NPC1 promoter activation. Huh7 NPC1 promoter luciferase reporter, 24 h. Potency, µM (series often up to 9.22 µM), for inactives: at the top dose activation, hits mostly activators. actives 2.4% (n = 320,000); note: % of control where 0% means no effect; nearly all actives have a fitted effect of over 60% in size
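Huh7 cells stably carrying NPC1 promoter–luciferase, plated in Opti-MEM with 10% FBS for 2 h, were exposed to compound in DMSO for 24 h at 37 °C; luciferase reagent was added for 10 min and luminescence read.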
FLuc counter: counter-screen for miR-21 project: firefly luciferase inhibitors or activators; P08659; purified FLuc, Km substrates, luminescence inhibition; Potency, µM (titrated, usually from 57.5 µM), without a hit: at the top dose activity change, negative = inhibition, hits mostly inhibitors; actives 6.9% (n = 360,000); AID 588342;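 note: plate controls were vehicle for no effect and reference inhibitor for full effect; nearly all actives have a fitted effect of over 55% in size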
Target sequence (P08659 whole entry, looked up): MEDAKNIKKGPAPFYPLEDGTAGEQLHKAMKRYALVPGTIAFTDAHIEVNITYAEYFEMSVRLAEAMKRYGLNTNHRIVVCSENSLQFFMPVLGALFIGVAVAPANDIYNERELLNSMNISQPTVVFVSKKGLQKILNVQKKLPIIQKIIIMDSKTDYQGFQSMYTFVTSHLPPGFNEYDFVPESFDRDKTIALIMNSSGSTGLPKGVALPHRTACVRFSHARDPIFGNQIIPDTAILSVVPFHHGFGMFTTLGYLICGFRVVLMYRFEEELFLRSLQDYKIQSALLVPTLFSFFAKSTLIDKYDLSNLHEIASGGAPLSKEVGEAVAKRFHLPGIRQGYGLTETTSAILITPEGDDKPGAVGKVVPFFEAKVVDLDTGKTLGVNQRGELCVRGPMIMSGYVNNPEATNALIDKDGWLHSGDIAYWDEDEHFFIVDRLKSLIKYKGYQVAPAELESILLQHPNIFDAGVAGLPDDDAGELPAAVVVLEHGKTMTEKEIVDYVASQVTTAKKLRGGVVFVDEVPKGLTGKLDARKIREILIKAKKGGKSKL
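Purified P. pyralis luciferase (10nM final) with 10uM D-luciferin and 10uM ATP (Km levels) in 50mM Tris acetate pH 7.5, 10mM Mg acetate, 0.01% Tween-20, 0.05% BSA; qHTS 6-point titration, ~60 µM downward; luminescence read.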
SMN2 splice up: enhancers of SMN2 splice variant expression; HEK293 SMN2-luciferase splicing reporter, luminescence, 30-36 h; Potency, µM (top dose mostly 46.1 µM), inactives show at the top dose activity change, positive = activation, usual class: activators; actives 2.8% (n = 210,000); AID 1458; note: % of control where 0% means no effect; nearly all actives have a fitted effect of over 55% in size
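qHTS luciferase splicing reporter: luminescence rises when SMN2 exon 7 is included in transfected HEK293 cells. Compound exposure lasted 30-36 h at 37C, with 4.5 mM final sodium butyrate as control, followed by a ONE-Glo read.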
KinaseGlo FLuc: Kinase-Glo luciferase inhibition (counter-screen) | Q27757 | Kinase-Glo luciferase, ATP luminescence, 8 min | actives 0.28% (n = 200,000) | AID 1379 | Potency, µM (titrated, usually from 38.3 µM), without a hit: at the highest dose activity change, negative = inhibition, most hits filed as inhibitors; note: % is set by controls: 0 for no effect and ±100 for the full control effect; nearly all actives have a fitted effect of over 60% in size
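Compounds were added to a substrate mix at pH 7.2 (50 mM imidazole, 10 uM ATP, within the enzyme's linear range), followed by Kinase-Glo detection reagent; luminescence was measured after 8 minutes at ambient temperature.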
Starred values were filed as active, the others as inactive; ? = inconclusive; nt = no result shown; [ ] = another dose, or the depositor's remark. Only some compounds are listed: those with a hit (about 7.3% of all), similar ones and a draw of the others. Calls come from the whole dose curve; as a rule, active = well fitted curve in the direction sought with a large enough effect; inconclusive = small, poorly fitted or top-dose-only effect, or another doubt; inactive = no such curve, though single readings can be large; an effect the other way counts as inactive or inconclusive. Potency is the fitted concentration of half-maximal effect.

SMILES | Rab9 promoter act | NPC1 prom act | FLuc counter | SMN2 splice up | KinaseGlo FLuc
COc1cccc(/C=N/NC(=O)c2ccc3nc[nH]c3c2)c1 | 2% | 4% | 15µM* | nt | nt
O=c1oc(-c2cccs2)nc2ccc(Br)cc12 | -1% | 2% | ? | -4% | -7%
CN1CCC(Oc2ccccc2Sc2ccc(C(F)(F)F)cc2)CC1 | 0% | -6% | 1% | -59% | -3%
COc1cccc(NC(=O)c2oc3ccccc3c2NC(=O)c2ccc(C(F)(F)F)cc2)c1 | nt | nt | -19% | -5% | nt
Cc1ccc2nc(N3C(=O)C(O)=C(C(=O)c4cc5ccccc5o4)C3c3cccs3)sc2c1 (stereo not given) | 21% | 27% | 4.8µM* | 9% | -1%
O=C(O)c1cccc(Nc2ncnc3c2cnn3-c2ccccc2)c1 | 3.2µM* | 1.3µM* | 2.1µM* | 13µM* | -4%
Cc1cccc(NC(=O)CSc2nnc(N)s2)c1 | nt | nt | -3% | ? | nt
O=C(O)c1cnc2ccccc2n1 | 7% | -1% | -10% | -6% | -4%
CCN(CC)C(=O)c1ccc2c(c1)N(Cc1c(F)cccc1Cl)C(=O)c1ccccc1S2 | nt | nt | -1% | -82% | nt
CCc1cccc(CC)c1NC(=O)CCS(=O)(=O)c1ccc(Br)s1 | nt | nt | 4% | -5% | nt
CC1Cc2cc(/C=C3/SC(=S)NC3=O)ccc2O1 (stereo not given) | 4µM* | ? | 2.7µM* | nt | nt
Cc1cccc(C2Nc3ccccc3C(=O)N2CCc2ccccc2)n1 (stereo not given) | 15% | 2% | ? | ? | -2%
Oc1c(/C=N/c2ccccn2)sc2ccccc12 | ? | 22% | 0.54µM* | nt | nt
CCOC(=O)N1CCN(C(=O)c2cc(-c3ccc(OCC)cc3)nc3ccccc23)CC1 | ? | 23% | 0.21µM* | 13µM* | -9%
O=c1c2c3c(sc2nc(NCCOCCO)n1Cc1ccco1)CCCCC3 | -5% | ? | 17µM* | nt | nt
COc1cc(C2Nc3ccc4ncccc4c3C3=C2C(=O)CCC3)cc(OC)c1O (stereo not given) | -20% | -13% | -1% | 10µM* | 5%
Cc1cccc(-c2nc3c4ccccc4nc(NCCc4ccccc4)n3n2)c1 | nt | nt | ? | 8% | nt
COc1cccc(NC(=O)Nc2ccc(C(C)(C)C)cc2)c1 | ? | ? | 3µM* | 11µM* | -2%
CCc1ccc(NC(=O)CSc2nc3ccccc3nc2N2CCCCC2)cc1 | 13% | -5% | ? | nt | nt
COc1ccc(C(=O)Nc2ccccc2C(=O)Nc2ccccc2C(=O)O)cc1 | 2.8µM* | 3.2µM* | 0.48µM* | nt | nt
O=C(/C=C\Nc1ccc2c(c1)OCO2)c1ccc2c(c1)OCO2 | 0.79µM* | 4µM* | 0.13µM* | ? | ?
CC(=O)c1c(C)[nH]c(C(=O)Nc2ccc(Cl)c(S(=O)(=O)N(C)C)c2)c1C | 3.2µM* | 3.5µM* | 17µM* | 11µM* | -1%
Cc1cc(C)nc(NC(=O)/C=C/c2ccc3c(c2)OCO3)c1 | 2.5µM* | 3.2µM* | 2.1µM* | nt | ?
Cc1cccc(NC(=O)C(=O)NCCc2csc(-c3ccc(F)cc3)n2)c1C | nt | nt | -2% | nt | nt
Cc1cc(C)cc(S(=O)(=O)Nc2cccc(-c3ccc(N4CCOCC4)nn3)c2)c1 | nt | nt | 12µM* | nt | nt
SMILES | Rab9 promoter act | NPC1 prom act | FLuc counter | SMN2 splice up | KinaseGlo FLuc
CCCc1ccc(/C=C2\C(=O)c3ccccc3C(O)=C2C(=O)OCC)cc1 | 2% | 16% | 3.4µM* | 10µM* | -6%
O=C(Nc1cccs1)Nc1ccccc1Cl | 22% | 14% | 27µM* | -56% | -11%
Cc1cccc(-c2nc(S(=O)(=O)c3ccc(F)cc3)c(N3CCN(c4ccccc4)CC3)o2)c1 | nt | nt | -2% | -6% | nt
COc1ccccc1OCC(=O)Nc1nc(C)c(C)s1 | 4µM* | 2.8µM* | 8.5µM* | nt | nt
CCCc1cc(=O)oc2cc(C)c3c(-c4cccc(OC)c4)coc3c12 | nt | nt | 2% | 8% | nt
COc1ccccc1NC(=O)N1CCC(CN2CCc3ccccc3C2)CC1 | nt | nt | -1% | nt | nt
Cc1csc(N/N=C\c2cccnc2)n1 | ? | ? | ? | ? | -1%
CCc1ccc(/C=N/N2CCN(c3ccccn3)CC2)cc1 | 27% | ? | ? | nt | nt
C=CCC(O)c1ccccc1 (stereo not given) | nt | nt | nt | -1% | -1%
Brc1ccc(-c2nnc(-c3ccccc3Br)o2)cc1 | 0.71µM* | 1.1µM* | 1.3µM* | 14µM* | -18%
NC(=O)c1ccsc1NC(=O)COc1ccccc1 | 3.2µM* | ? | 12µM* | 13µM* | -28%
CC(C)c1ccc(NC(=O)c2cc3sc(Cl)cc3n2C)cc1 | nt | nt | 3.4µM* | -11% | nt
Cc1noc(C)c1COC(=O)c1ccc(-c2nc3ccccc3s2)s1 | 3.5µM* | ? | 5.4µM* | 10µM* | -2%
CCOC(=O)c1ccc(NC(=O)c2ccccc2[N+](=O)[O-])cc1 | 27% | 17% | ? | 18µM* | 1%
COC(=O)c1c(NC(=S)NN2CCOCC2)sc2c1CCCC2 | -3% | -2% | 15µM* | nt | nt
Cc1ccc(S(=O)(=O)N2CCC(C(=O)Nc3nnc(-c4ccco4)s3)CC2)cc1 | 0% | -1% | 1% | 28% | 24%
CCOC(=O)c1ccc(Nc2cnc3ccccc3n2)cc1 | 1.8µM* | 2.2µM* | 2.4µM* | 13µM* | -1%
CCC(NC(=O)c1ccccc1NC(=O)C(C)(C)C)C(=O)N1CCCC1 (stereo not given) | -6% | 2% | 0% | nt | nt
COc1ccc2nc(N3CCN(C(=O)c4ccco4)CC3)sc2c1 | nt | nt | 27µM* | nt | nt
Cn1cccc1-c1nc2ccc([N+](=O)[O-])cc2[nH]1 | 2.2µM* | 2.8µM* | 12µM* | nt | nt
CCCCOc1ncnc2c1[nH]c1ccc(OCC)cc12 | -16% | -2% | -2% | -20% | -6%
COc1ccc(C(=O)Nc2ccccc2C(=O)N2CCCCCC2)cc1 | 4% | ? | 0% | nt | nt
COc1ccccc1OCC(=O)Nc1ccc2c(c1)OCCO2 | ? | ? | 17µM* | nt | nt
Cc1cc(NC(=O)c2c(F)cccc2Cl)no1 | -1% | 4% | -13% | 21% | 4%
COc1ccc(C2Nc3cccc4cccc(c34)N2)cc1 | -2% | 13% | ? | -4% | -2%
SMILES | Rab9 promoter act | NPC1 prom act | FLuc counter | SMN2 splice up | KinaseGlo FLuc
CSc1cccc(NC(=O)/C=C/c2cccc(Cl)c2)c1 | 3.2µM* | ? | 8.5µM* | 14µM* | 0%
COc1ccc(CCNC(=O)c2c(C)oc3ncnc(N4CCOCC4)c23)c(OC)c1 | nt | nt | 3% | nt | nt
CCOC(=O)CC(=O)CSc1nc(C)cc(C)c1C#N | -11% | -3% | -16% | 17% | 1%
O=C(Nc1nc2c(Cl)ccc(Cl)c2s1)c1ccco1 | -23% | -8% | ? | 14% | -2%
Nc1c(C(=O)c2ccccc2)sc2snc(SCC(=O)c3ccccc3)c12 | 29% | 16% | 7.6µM* | 3% | -2%
Cn1cncc1C#Cc1ccc2cc(CCO)oc(=O)c2c1 | -1% | 13% | -19% | nt | nt

Screening data as filed in PubChem.
